Screens: PubChem, several laboratories
Most compounds without a hit are left out; they make up all but 1.9% or so of the library.
IEC-6 tox – counter-screen for KLF5 inhibitors: cytotoxicity in IEC-6 cells; IEC-6 cytotoxicity, luminescence viability; inhibition, % at 5 µM; actives 0.78% (n = 290,000);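 note: 0% = plate median of test compound wells and 100% = cytotoxic reference compound wells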
Ba/F3 V617F tox – loss of viability in JAK2V617F-driven Ba/F3 cells; Ba/F3 EpoR-JAK2V617F viability, ATP luminescence; AID 1446; actives 1.1% (n = 220,000); inhibition, % at 5.6 µM;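 active = inhibition above the campaign mean plus 3 SD over all tested compounds, cut at about 24% in these data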;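 note: cytokine-independent growth of Ba/F3 cells driven by EpoR plus mutant JAK2; 0% = DMSO-treated cells and 100% = JAK inhibitor I control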
KLF5 inhibitor – suppresses KLF5 promoter-driven expression; DLD-1 KLF5 promoter-luciferase reporter, luminescence; inhibition, % at 5 µM; actives 0.23% (n = 290,000); AID 1700;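 active = inhibition above a per-plate limit of that plate's mean compound inhibition plus 3 SD, cut at about 60% in these data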;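 note: 0% = DMSO wells and 100% = LY294002 at 200 µM; higher means less KLF5 promoter-driven luciferase light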
BaF3 tox – reduces parental Ba/F3 cell viability, JAK2V617F counter-screen; CellTiter-Glo ATP luminescence; inhibition, % at 5.6 µM; actives 1.1% (n = 220,000); AID 1486;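 active = inhibition above a per-campaign cutoff, the mean inhibition of all tested compounds plus 3 SD, cut at about 27% in these data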;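 note: 0% = DMSO wells and 100% = JAK Inhibitor I control wells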
APP 5UTR inh – APP translation inhibition; SH-SY5Y APP 5'UTR-luciferase reporter, luminescence; inhibition, % at 2 µM; actives 0.82% (n = 190,000);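 active = inhibition above a set limit, derived from the sample mean plus 3 SD, cut at about 45% in these data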
IEC-6 tox confirm – IEC-6 cytotoxicity, confirmation assay. shares compounds with IEC-6 tox. IEC-6 rat intestinal epithelial viability, luminescence. inhibition, % at 5 µM. actives 63% (n = 1,900). AID 1907;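 note: 0% = vehicle and 100% = reference cytotoxic drug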
The depositor's hits bear a star. Cut-off read from the data, not from the text of the source, unless noted: active = inhibition above about 22%; inactive = the rest.

Results for C=C(C)COc1ccc(-c2[nH]ncc2-c2ccc(OC)cc2)c(O)c1 ?
IEC-6 tox: -1.3; Ba/F3 V617F tox: -6.2; KLF5 inhibitor: 3.2; BaF3 tox: 0.0

Results for CCc1ccc(CNC(=O)Cc2ccc(NC(=O)C3=C(C)OCCS3)cc2)cc1 ?
IEC-6 tox: 77.8*; KLF5 inhibitor: 42.9; IEC-6 tox confirm: 53.0*

Results for Cc1ccc(-c2cc(=O)c3cc(F)ccc3[nH]2)cc1 ?
IEC-6 tox: -6.1; Ba/F3 V617F tox: 0.5; KLF5 inhibitor: -21.9; BaF3 tox: 4.5; APP 5UTR inh: -6.1

How did CN(C)C(=S)Nc1nc2ccccc2s1 do in these assays?
IEC-6 tox: 30.2*; Ba/F3 V617F tox: 2.9; KLF5 inhibitor: -181.6; BaF3 tox: 3.5; APP 5UTR inh: -63.4; IEC-6 tox confirm: -5.2

Results for COc1ccc(S(=O)(=O)N2CCOc3ccccc32)cc1 ?
IEC-6 tox: 60.2*; KLF5 inhibitor: 51.7; IEC-6 tox confirm: 37.3*

How did CC1c2cc3c(cc2CCN1C(=O)c1ccc(Br)cc1)OCCCO3 (stereo unspecified) do in these assays?
IEC-6 tox: 39.4*; KLF5 inhibitor: 6.8; IEC-6 tox confirm: 37.0*

Results for O=C(Nc1ccc(-n2cccn2)cc1)C1CCCCN1Cc1cccc2c1OCO2 (stereo unspecified) ?
IEC-6 tox: 54.1*; KLF5 inhibitor: 39.3; IEC-6 tox confirm: 36.9*

Results for O=C(NC1CCCCC1)c1sc(N2CCOCC2)nc1-c1ccccc1 ?
IEC-6 tox: -2.1; Ba/F3 V617F tox: 0.6; KLF5 inhibitor: -31.6; BaF3 tox: 8.0; APP 5UTR inh: 7.1

How did Cc1ccc2ncnc(Nc3cccc([N+](=O)[O-])c3)c2c1 do in these assays?
IEC-6 tox: 30.9*; KLF5 inhibitor: -33.1; IEC-6 tox confirm: 63.1*

Results for CC(C)C1CC(CCN)(Cc2ccccc2)CCO1 (stereo unspecified) ?
IEC-6 tox: -8.0; Ba/F3 V617F tox: -3.9; KLF5 inhibitor: -7.0; BaF3 tox: 1.3; APP 5UTR inh: -0.2

Results for COc1ccccc1NC(=O)CC(=O)CSc1nnc(-c2ccc(C)cc2)n1-c1ccccc1 ?
IEC-6 tox: -2.8; Ba/F3 V617F tox: -4.0; KLF5 inhibitor: -21.2; BaF3 tox: -0.6; APP 5UTR inh: 5.0

Results for O=C(c1ccc(Br)s1)N1CCN(c2ccccn2)CC1 ?
IEC-6 tox: -6.7; KLF5 inhibitor: -24.7

How did CC(C)(C)C(=O)Nc1ccc(C(=O)NCc2cccnc2)cc1 do in these assays?
IEC-6 tox: 1.2; Ba/F3 V617F tox: 5.4; KLF5 inhibitor: -6.1; BaF3 tox: 5.6; APP 5UTR inh: 4.8

Results for CCN(CC)CCNC(=O)C1CCN(S(=O)(=O)c2c(C)noc2/C=C/c2ccccc2F)CC1 ?
IEC-6 tox: 5.7; KLF5 inhibitor: -20.2

What do the screens show for `CCCCNC(=O)CCn1c(=O)c2ccccc2n(CC(=O)NCCc2ccc(OC)c(OC)c2)c1=O`?
IEC-6 tox: 0.8; Ba/F3 V617F tox: -2.4; KLF5 inhibitor: -38.6; BaF3 tox: 4.8; APP 5UTR inh: -2.5

Results for O=C(C1=NN[C@@H]2C(=O)N(c3ccccc3C(F)(F)F)C(=O)[C@H]12)c1ccc2ccccc2n1 ?
IEC-6 tox: 70.6*; Ba/F3 V617F tox: 75.8*; KLF5 inhibitor: 1.2; BaF3 tox: 54.1*; APP 5UTR inh: -14.0; IEC-6 tox confirm: 2.8

Results for CCOc1ccc(CCNC(=O)COC(=O)c2ccc(C)c([N+](=O)[O-])c2)cc1OCC ?
IEC-6 tox: -10.5; KLF5 inhibitor: 4.0

What do the screens show for `O=C(NCc1ccccn1)c1cc(-c2ccccc2)nc2ccccc12`?
IEC-6 tox: 7.9; Ba/F3 V617F tox: -1.2; KLF5 inhibitor: -11.4; BaF3 tox: 9.2; APP 5UTR inh: 13.4

How did O=C(COc1ccc2cc(-c3ccccc3)c(=O)oc2c1)NCC1CCC(C(=O)O)CC1 (stereo unspecified) do in these assays?
IEC-6 tox: 5.4; KLF5 inhibitor: -34.9

How did O=C(Nc1ccc(N2CCN(Cc3ccccc3F)CC2)cc1)c1ccc([N+](=O)[O-])o1 do in these assays?
IEC-6 tox: 71.8*; KLF5 inhibitor: 18.8; IEC-6 tox confirm: 32.5*

What do the screens show for `CSc1ccccc1NC(=O)CN(c1ccccc1Br)S(C)(=O)=O`?
IEC-6 tox: -14.7; Ba/F3 V617F tox: -0.1; KLF5 inhibitor: -20.0; BaF3 tox: 3.1; APP 5UTR inh: -4.6

Results for CC(=O)O[C@H]1C(=O)[C@@]2(C)C([C@H](OC(=O)c3ccccc3)[C@]3(O)C[C@H](OC(=O)[C@H](O)[C@@H](NC(=O)c4ccccc4)c4ccccc4)C(C)=C1C3(C)C)[C@]1(OC(C)=O)CO[C@@H]1C[C@H]2O (stereo partly specified) ?
IEC-6 tox: 84.5*; KLF5 inhibitor: 56.0; IEC-6 tox confirm: 77.2*
